The results in this text go back to PubChem BioAssay (NCI).

Compounds without any hit were thinned out: in the full panel of roughly 83,000, 20% have a hit.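 A percent growth of 40 corresponds to 60% growth inhibition; 0 means no net growth; -100 means all cells died. Active threshold: below 10.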 A number with no mark means an inactive call. Calls of active or inactive are those of the source.

Test systems include NCI-H226 lung; NCI-H322M lung; HOP-62 NSCLC; NCI-H460 lung; HOP-92 NSCLC; NCI-H522 lung; A549/ATCC NSCLC; 786-0 renal; COLO 205 colon; DU-145 prostate; K-562 leukemia; MALME-3M melanoma; MDA-MB-231 breast; RXF 393 renal; SF-268 CNS; SF-295 CNS; SF-539 CNS; UACC-257 melanoma; M14 melanoma.
Test in all cases: NCI-60 one-dose screen, 48 h (100 = growth as untreated, 0 = no growth, -100 = all killed)
Holding throughout (details): 10 µM unless noted

As for `COC1C(O)CC(OC2CC(OC3CC(O[C@@H]4C(=O)c5c(cc6cc(OC7CC(OC8CC(O)C(O)C(C)O8)C(O)C(C)O7)c(C)c(O)c6c5O)CC4[C@H](OC)[C@@H](O)C(C)=O)OC(C)C3O)OC(C)C2O)OC1C` (some centres not stated), the growth is -16.6% (active) in the assay with NCI-H226 lung; 4.31% (active) with NCI-H322M lung; -3.94% (active) with HOP-62 NSCLC; 7.99% (active) with NCI-H460 lung; 5.01% (active) in the assay on HOP-92 NSCLC; -26.4% (active) in the assay with NCI-H522 lung. In addition, the growth with A549/ATCC NSCLC was 3.44% (active); in the assay on 786-0 renal it was 8.03% (active); in the assay with COLO 205 colon, -21.3% (active); in the assay with DU-145 prostate, 15.8%; in the assay with K-562 leukemia, 9.22% (active); with MALME-3M melanoma it was -11.6% (active). Also, the growth was 36.2% in the assay on MDA-MB-231 breast; -57.5% (active) with RXF 393 renal; 21.5% in the assay on SF-268 CNS; 8.38% (active) in the assay with SF-295 CNS; -6.81% (active) with SF-539 CNS; -14.7% (active) with UACC-257 melanoma. Besides, the growth with M14 melanoma was -21.2% (active).
Consider `Cc1cc(N2CCN(CC(=O)Nc3ccc4c(ccn4Cc4ccccc4)c3)CC2)nc(N2CCOCC2)n1`, for which the growth in the assay with NCI-H226 lung is 84.3%; in the assay with NCI-H322M lung, 90.4%; in the assay with HOP-62 NSCLC, 91.1%; with NCI-H460 lung, 95.2%; with HOP-92 NSCLC it was 45.4%; with NCI-H522 lung it was 73.8%. Also, the growth in the assay on A549/ATCC NSCLC was 73.6%; with 786-0 renal, 84.6%; with COLO 205 colon it was 98.2%; in the assay with DU-145 prostate, 95.4%; in the assay on K-562 leukemia, 60.5%; in the assay on MALME-3M melanoma, 85.7%. Also, the growth is 93.4% in the assay on MDA-MB-231 breast; 63.9% with RXF 393 renal; 92.9% in the assay on SF-268 CNS; 84% in the assay on SF-295 CNS; 98.2% in the assay on SF-539 CNS; 80.2% in the assay on UACC-257 melanoma. In addition, the growth in the assay with M14 melanoma was 90.1%.
Regarding `C=C1C(=O)O[C@H]2[C@H]1CC/C(COC(=O)/C=C\C(=O)NCc1ccc(Cn3c(=O)sn(CCCCl)c3=O)cc1)=C\CC[C@@]1(C)O[C@@H]21`, the growth in the assay with NCI-H226 lung was 92.9%; in the assay with NCI-H322M lung it was 107%; in the assay with HOP-62 NSCLC, 87.7%; with NCI-H460 lung, 93.4%; in the assay on HOP-92 NSCLC it was 81.7%; in the assay on NCI-H522 lung, -12% (active). Besides, the growth was 92.7% in the assay on A549/ATCC NSCLC; 67.7% with 786-0 renal; 4.69% (active) in the assay with COLO 205 colon; 45.9% with DU-145 prostate; 26.7% with K-562 leukemia; 49.6% in the assay with MALME-3M melanoma. Also, the growth with MDA-MB-231 breast is 71.9%; in the assay on RXF 393 renal it was 86.9%; in the assay with SF-268 CNS it was 93.5%; in the assay with SF-295 CNS it was 99.4%; with SF-539 CNS, 79.9%; in the assay on UACC-257 melanoma, 68.9%. In addition, the growth with M14 melanoma was 40.4%.
For `COC(=O)c1nc(-c2ccccc2)oc1S(=O)(=O)N1CCCC(C)C1` (configuration not stated), the growth is 90.6% in the assay on NCI-H226 lung; 90.2% in the assay with NCI-H322M lung; 107% in the assay on HOP-62 NSCLC; 102% in the assay with NCI-H460 lung; 72.7% in the assay with HOP-92 NSCLC; 28.6% with NCI-H522 lung. Also, the growth was 96.8% with A549/ATCC NSCLC; 59.1% in the assay with 786-0 renal; 67.7% in the assay with COLO 205 colon; 91.3% with DU-145 prostate; 17.7% with K-562 leukemia; 78.2% in the assay on MALME-3M melanoma. The growth is 76.8% in the assay on MDA-MB-231 breast; 78.8% in the assay with RXF 393 renal; 85.8% in the assay on SF-268 CNS; 108% in the assay with SF-295 CNS; 85% with SF-539 CNS; 82.3% in the assay on UACC-257 melanoma. The growth in the assay on M14 melanoma is 39.3%.
Regarding `CCCCCCCCCCCCCCCCCCOc1ccccc1CC(=O)NCC[N+](C)(C)C`, the growth with NCI-H226 lung was 61.6%; with NCI-H322M lung it was 66.9%; with HOP-62 NSCLC it was 5.94% (active); in the assay with NCI-H460 lung, 22.5%; in the assay on HOP-92 NSCLC, -5.43% (active); in the assay on NCI-H522 lung, 7.44% (active). The growth is 40.8% with A549/ATCC NSCLC; 16.2% with 786-0 renal; -85.2% (active) in the assay on COLO 205 colon; 44.3% in the assay with DU-145 prostate; 25.9% in the assay with K-562 leukemia; 78.8% with MALME-3M melanoma. The growth in the assay on MDA-MB-231 breast is 46.7%; in the assay with RXF 393 renal, -39.7% (active); in the assay on SF-268 CNS it was 24.2%; with SF-295 CNS, 52.1%; in the assay on SF-539 CNS, 46.4%; in the assay with UACC-257 melanoma it was 93.8%. Also, the growth in the assay on M14 melanoma was 33.7%.
Consider `COC(=O)c1sccc1-c1cc(O)c(C(=O)Nc2ccccc2)s1`, for which the growth was 90.9% in the assay on NCI-H226 lung; 92.2% in the assay with HOP-62 NSCLC; 104% in the assay on NCI-H460 lung; 97.9% in the assay with HOP-92 NSCLC; 90.9% with NCI-H522 lung; 91.5% in the assay on A549/ATCC NSCLC. The growth in the assay with 786-0 renal is 106%; in the assay with COLO 205 colon, 102%; in the assay on DU-145 prostate, 99.1%; in the assay on K-562 leukemia, 91.6%; in the assay with MALME-3M melanoma, 84.5%; in the assay on MDA-MB-231 breast, 91.5%. The growth was 115% in the assay with RXF 393 renal; 91.7% in the assay with SF-268 CNS; 99.4% in the assay on SF-295 CNS; 98.8% in the assay on SF-539 CNS; 91.6% in the assay with UACC-257 melanoma; 93.3% in the assay with M14 melanoma.
For `CCCCCc1ccc(S(=O)(=O)Nc2ccc3nc(N)oc3c2)cc1`, the growth was 46.3% with NCI-H226 lung; 96.9% with NCI-H322M lung; 78.5% in the assay on HOP-62 NSCLC; 60.8% with NCI-H460 lung; 19.5% in the assay on HOP-92 NSCLC; 43.7% in the assay with NCI-H522 lung. The growth in the assay with A549/ATCC NSCLC is 53.2%; with 786-0 renal it was 72.4%; with COLO 205 colon, 72.4%; with DU-145 prostate, 74.2%; in the assay with K-562 leukemia, 27.9%; with MALME-3M melanoma, 89.8%. For the same compound, the growth in the assay with MDA-MB-231 breast is 64.3%; in the assay on RXF 393 renal, 77.4%; in the assay with SF-268 CNS it was 51.1%; in the assay with SF-295 CNS, 30.8%; in the assay with SF-539 CNS, 71.3%; in the assay on UACC-257 melanoma, 34.4%. Further, the growth with M14 melanoma was 73.1%.
